Reference: PMC5700166

How the values were obtained:
Experiment in all cases: protein-binding microarray (PBM); PBM: ~300 nM protein, 6 mM HEPES pH 7.8, 80 mM KCl, 0.5 mM EDTA, 0.5 mM EGTA, 6% glycerol, 35 ng/ul poly-dIdC, 1% milk, 1 h, room temperature; Ap Aiptasia and Nv Nematostella (sea anemones) / Co Capsaspora / Aq Amphimedon (sponge) / Dm Drosophila / Hu human; RHD is the Rel homology domain; high values mean tight binding
Settings in all cases: dsDNA, one strand shown
GST-Ap-NF-kB RHD = target: T1, GST-Ap-NF-kB RHD (Exaiptasia pallida (Aiptasia), UniProt A0A913YAJ5 2-422)
T1 sequence: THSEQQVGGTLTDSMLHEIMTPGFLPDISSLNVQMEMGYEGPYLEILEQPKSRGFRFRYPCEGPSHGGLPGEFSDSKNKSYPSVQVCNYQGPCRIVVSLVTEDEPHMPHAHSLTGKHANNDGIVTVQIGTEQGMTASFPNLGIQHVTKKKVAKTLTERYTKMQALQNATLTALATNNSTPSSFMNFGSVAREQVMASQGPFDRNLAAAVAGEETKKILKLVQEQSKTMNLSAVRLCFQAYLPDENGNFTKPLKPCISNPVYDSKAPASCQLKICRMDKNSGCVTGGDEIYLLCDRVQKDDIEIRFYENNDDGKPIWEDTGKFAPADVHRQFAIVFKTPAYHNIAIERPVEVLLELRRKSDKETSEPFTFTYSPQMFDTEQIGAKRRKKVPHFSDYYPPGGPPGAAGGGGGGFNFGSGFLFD

[1] = target: T2, GST-Nv-NF-kB (Cys allele) (Nematostella vectensis, UniProt E5G601 2-411)
T2 sequence: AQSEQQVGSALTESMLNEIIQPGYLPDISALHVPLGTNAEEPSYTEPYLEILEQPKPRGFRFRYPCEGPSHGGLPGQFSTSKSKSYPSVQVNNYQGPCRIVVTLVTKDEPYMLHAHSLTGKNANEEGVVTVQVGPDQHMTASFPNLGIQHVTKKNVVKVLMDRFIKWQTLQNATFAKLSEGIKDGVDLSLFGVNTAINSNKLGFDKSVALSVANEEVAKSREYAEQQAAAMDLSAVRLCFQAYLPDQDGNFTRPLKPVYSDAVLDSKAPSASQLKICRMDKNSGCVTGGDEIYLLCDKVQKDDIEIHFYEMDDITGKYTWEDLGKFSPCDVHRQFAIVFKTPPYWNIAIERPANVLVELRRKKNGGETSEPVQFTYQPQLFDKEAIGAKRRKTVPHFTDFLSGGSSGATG

GST-Co-NF-kB = target: T3, GST-Co-NF-kB (Capsaspora owczarzaki, UniProt F1ARL5 200-546)
T3 sequence: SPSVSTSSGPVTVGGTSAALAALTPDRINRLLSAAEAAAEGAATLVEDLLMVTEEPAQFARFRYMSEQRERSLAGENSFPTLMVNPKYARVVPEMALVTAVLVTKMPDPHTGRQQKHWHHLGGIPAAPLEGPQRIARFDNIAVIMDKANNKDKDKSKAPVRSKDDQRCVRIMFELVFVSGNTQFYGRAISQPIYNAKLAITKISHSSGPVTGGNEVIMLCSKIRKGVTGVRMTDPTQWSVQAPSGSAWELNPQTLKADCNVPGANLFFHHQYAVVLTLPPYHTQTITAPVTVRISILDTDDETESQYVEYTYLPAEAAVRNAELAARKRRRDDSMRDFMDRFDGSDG

GST-Dm-Relish = target: T4, GST-Dm-Relish (Drosophila melanogaster, UniProt Q94527 99-473)
T4 sequence: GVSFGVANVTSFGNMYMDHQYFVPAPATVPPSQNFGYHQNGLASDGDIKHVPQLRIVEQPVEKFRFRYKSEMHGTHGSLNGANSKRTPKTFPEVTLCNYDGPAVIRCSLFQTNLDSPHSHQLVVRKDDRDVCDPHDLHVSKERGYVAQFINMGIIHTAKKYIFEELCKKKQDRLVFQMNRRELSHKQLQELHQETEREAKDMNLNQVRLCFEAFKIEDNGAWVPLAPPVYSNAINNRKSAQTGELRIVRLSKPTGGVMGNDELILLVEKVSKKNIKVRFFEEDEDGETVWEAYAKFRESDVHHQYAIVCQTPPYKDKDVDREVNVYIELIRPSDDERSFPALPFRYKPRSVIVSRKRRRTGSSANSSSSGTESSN

GST-Aq-NF-kB = target: T5, GST-Aq-NF-kB (Amphimedon queenslandica, UniProt A9Y5G7 2-389)
T5 sequence: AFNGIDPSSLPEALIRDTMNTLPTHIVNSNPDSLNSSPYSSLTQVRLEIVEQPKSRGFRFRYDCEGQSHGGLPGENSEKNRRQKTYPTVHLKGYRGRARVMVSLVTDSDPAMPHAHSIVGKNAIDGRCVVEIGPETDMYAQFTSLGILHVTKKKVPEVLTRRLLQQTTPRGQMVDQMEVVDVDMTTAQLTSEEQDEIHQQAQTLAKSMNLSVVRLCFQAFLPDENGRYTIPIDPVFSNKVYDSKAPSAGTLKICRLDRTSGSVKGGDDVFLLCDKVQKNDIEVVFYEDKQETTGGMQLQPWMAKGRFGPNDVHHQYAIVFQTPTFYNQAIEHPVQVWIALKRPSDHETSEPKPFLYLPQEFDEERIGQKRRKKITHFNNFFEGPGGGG

Row | Sequence | binding signal (GST-Ap-NF-kB RHD) | binding signal [1] | binding signal (GST-Co-NF-kB) | binding signal (GST-Dm-Relish) | binding signal (GST-Aq-NF-kB)
1 | CCGATTAACATCAATTTTTCCCATGATGTTAATCGGGTCTTGATTCGCTTGACGCTGCTG | 2.62 z-score | 4.2 z-score | 5.21 z-score | 1.64 z-score | 3.27 z-score
2 | CCGATTAACATCACGGGACCCCCTGATGTTAATCGGGTCTTGATTCGCTTGACGCTGCTG | 6.47 z-score | 3.01 z-score | 1.75 z-score | 6.84 z-score | 3.7 z-score
3 | CCGATTAACATCAATCACCCCCATGATGTTAATCGGGTCTTGATTCGCTTGACGCTGCTG | 4.03 z-score | 2.63 z-score | 4.35 z-score | 1.86 z-score | 3.32 z-score
4 | CCGATTAACATCAGGGAAATATATGATGTTAATCGGGTCTTGATTCGCTTGACGCTGCTG | 3.7 z-score | 5.66 z-score | 5.34 z-score | 1.94 z-score | 6.09 z-score
5 | CCGATTAACATCAATTTCCCATATGATGTTAATCGGGTCTTGATTCGCTTGACGCTGCTG | 1.56 z-score | 3.3 z-score | 2.34 z-score | 2.14 z-score | 2.17 z-score
6 | CCGATTAACATCAGGGGGTATACTGATGTTAATCGGGTCTTGATTCGCTTGACGCTGCTG | 5.81 z-score | 3.11 z-score | 4.82 z-score | 6.38 z-score | 4.14 z-score
7 | CCGATTAACATCAGGCCTCCCCCTGATGTTAATCGGGTCTTGATTCGCTTGACGCTGCTG | 4.86 z-score | 4.22 z-score | 4.14 z-score | 6 z-score | 6.6 z-score
8 | CCGATTAACATCAACATGGGAAATGATGTTAATCGGGTCTTGATTCGCTTGACGCTGCTG | 1.54 z-score | 2.51 z-score | 1.82 z-score |  | 1.66 z-score
9 | CCGATTAACATCAGGGAGATTTATGATGTTAATCGGGTCTTGATTCGCTTGACGCTGCTG | 3.69 z-score | 5.42 z-score | 2.8 z-score | 1.71 z-score | 5.99 z-score
10 | CCGATTAACATCAAATTCCCAGCTGATGTTAATCGGGTCTTGATTCGCTTGACGCTGCTG | 1.68 z-score | 3.6 z-score | 3.28 z-score | 3.73 z-score | 2.48 z-score
11 | CCGATTAACATCACGGGAAACCCTGATGTTAATCGGGTCTTGATTCGCTTGACGCTGCTG | 4.31 z-score | 4.16 z-score | 3.68 z-score | 7.56 z-score | 5.65 z-score
12 | CCGATTAACATCAGGGATTCACCTGATGTTAATCGGGTCTTGATTCGCTTGACGCTGCTG | 5.22 z-score | 4.92 z-score | 1.03 z-score | 9.89 z-score | 5.57 z-score
13 | CCGATTAACATCAAGTAAATCCCTGATGTTAATCGGGTCTTGATTCGCTTGACGCTGCTG | 2.24 z-score | 2.71 z-score | 1.22 z-score | 7.89 z-score | 3.24 z-score
14 | CCGATTAACATCAAAAAACACCCTGATGTTAATCGGGTCTTGATTCGCTTGACGCTGCTG | 4.07 z-score | 4.18 z-score | 2.93 z-score | 6.06 z-score | 5.32 z-score
15 | CCGATTAACATCAATTTACCCACTGATGTTAATCGGGTCTTGATTCGCTTGACGCTGCTG | 1.67 z-score | 1.68 z-score | 2.34 z-score |  | 1.45 z-score
16 | CCGATTAACATCAGGGGAACACATGATGTTAATCGGGTCTTGATTCGCTTGACGCTGCTG | 4.8 z-score | 5.02 z-score | 6.41 z-score | 4.31 z-score | 4.1 z-score
17 | CCGATTAACATCAAAACAGTCCCTGATGTTAATCGGGTCTTGATTCGCTTGACGCTGCTG | 4.53 z-score | 5.79 z-score | 1.26 z-score | 3.28 z-score | 6.16 z-score
18 | CCGATTAACATCAGGGACGGAAATGATGTTAATCGGGTCTTGATTCGCTTGACGCTGCTG | 2.7 z-score | 3.44 z-score | 2.07 z-score |  | 2.84 z-score
19 | CCGATTAACATCACGAAAATCCCTGATGTTAATCGGGTCTTGATTCGCTTGACGCTGCTG | 4.71 z-score | 4.39 z-score | 1.55 z-score | 6.19 z-score | 4.64 z-score
20 | CCGATTAACATCAGGAATTCCCATGATGTTAATCGGGTCTTGATTCGCTTGACGCTGCTG | 6.4 z-score | 5.88 z-score | 4.61 z-score | 7.97 z-score | 7.09 z-score
21 | CCGATTAACATCAGGGCCCCCCCTGATGTTAATCGGGTCTTGATTCGCTTGACGCTGCTG | 6.57 z-score | 4.21 z-score | 2.89 z-score | 6.49 z-score | 7.6 z-score
22 | CCGATTAACATCAAGGGGGGTGGTGATGTTAATCGGGTCTTGATTCGCTTGACGCTGCTG | 3.51 z-score | 3.67 z-score | 3.06 z-score | 4.12 z-score | 4.15 z-score
23 | CCGATTAACATCAACGTATTCCCTGATGTTAATCGGGTCTTGATTCGCTTGACGCTGCTG | 3.17 z-score | 2.78 z-score | 2.86 z-score | 1.41 z-score | 1.85 z-score
24 | CCGATTAACATCACGGGATTTCCTGATGTTAATCGGGTCTTGATTCGCTTGACGCTGCTG | 4.81 z-score | 4.51 z-score | 1.37 z-score | 7.57 z-score | 6.62 z-score
25 | CCGATTAACATCAGGGATACCCCTGATGTTAATCGGGTCTTGATTCGCTTGACGCTGCTG | 6.66 z-score | 5.69 z-score | 4 z-score | 7.22 z-score | 6.98 z-score
26 | CCGATTAACATCAGGGAAACCACTGATGTTAATCGGGTCTTGATTCGCTTGACGCTGCTG | 3.4 z-score | 4.47 z-score | 3.12 z-score | 8.4 z-score | 6.48 z-score
27 | CCGATTAACATCACCCCTCCCCCTGATGTTAATCGGGTCTTGATTCGCTTGACGCTGCTG | 4.84 z-score | 3.91 z-score | 4.73 z-score | 3.78 z-score | 4.12 z-score
28 | CCGATTAACATCAAAGGAATCCCTGATGTTAATCGGGTCTTGATTCGCTTGACGCTGCTG | 3.02 z-score | 2.14 z-score | 1.06 z-score | 7.59 z-score | 2.92 z-score
